This note sets out measurements from article PMC12820563, “FoxP3 forms a head-to-head dimer in vivo and stabilizes its multimerization on adjacent microsatellites”.

Whole data set: some 16,000 sequences, median “rpm ratio (pull-down/input)” near 0.94, cut for the highest 2% near 1.7. The full list was thinned out, with the highest values kept by preference.

For the assay, the target named is T1, MBP-FoxP1dN (Mus musculus, UniProt P58462 326-579).
T1 sequence: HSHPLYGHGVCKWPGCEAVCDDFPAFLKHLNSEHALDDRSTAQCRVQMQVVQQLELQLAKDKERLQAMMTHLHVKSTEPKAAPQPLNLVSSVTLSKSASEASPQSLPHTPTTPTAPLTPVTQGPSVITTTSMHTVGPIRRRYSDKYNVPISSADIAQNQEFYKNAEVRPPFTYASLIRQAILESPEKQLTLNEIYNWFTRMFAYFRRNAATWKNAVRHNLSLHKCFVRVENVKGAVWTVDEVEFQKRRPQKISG
Put plainly: PD-seq (MBP pull-down with sequencing); 20 mM Tris-HCl pH 7.5, 100 mM NaCl, 1.5 mM MgCl2, 0.4 uM protein, 0.1 uM dsDNA library, 30 min, room temperature, amylose pull-down; high values mean tight binding. The note with it: protein: recombinant; tags: His6-MBP; chain copies: 2; dsDNA, one strand shown. The gist of the method:
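E. coli-expressed mouse FoxP3 or FoxP1 fragment, N-terminus removed and tagged with His6-MBP, was used at 0.4 µM against 0.1 µM of a Klenow-filled degenerate double-stranded DNA library. After 30 min at room temperature in Tris pH 7.5 buffer with NaCl and MgCl2, complexes were pulled down on amylose resin and washed three times. Binding is pull-down over input reads-per-million enrichment from pooled replicates of the proteinase K-released, PCR-barcoded, Illumina-sequenced DNA.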
On to “GATGATTGTTCTCCCAGCTGATGAATTGTTTACCTCGAGTAAACAAATTTTCCTAATCTTTCTGTTCAAGCGCCATCTAC”, for which the binding signal was 2.65 RPM ratio (pull-down/input).

With “GATGATTGTTCTCCCAGCTGATGAATTAGTCTGGTCGAGTAAACAAATTTTCCTAATCTTTCTGTTCAAGCGCCATCTAC”, the binding signal is 0.822 RPM ratio (pull-down/input). Regarding “GATGATTGTTCTCCCAGCTGATGAATTAGATTTATCGAGTAAACAAATTTTCCTAATCTTTCTGTTCAAGCGCCATCTAC”, the binding signal is 1.13 RPM ratio (pull-down/input).

“GATGATTGTTCTCCCAGCTGATGAATTTTGAGAATCGAGTAAACAAATTTTCCTAATCTTTCTGTTCAAGCGCCATCTAC”: the binding signal is 0.914 RPM ratio (pull-down/input). In the case of “GATGATTGTTCTCCCAGCTGATGAATTGATCTTATCGAGTAAACAAATTTTCCTAATCTTTCTGTTCAAGCGCCATCTAC”, the binding signal was 1.08 RPM ratio (pull-down/input). In the case of “GATGATTGTTCTCCCAGCTGATGAATTCGTTATTTCGAGTAAACAAATTTTCCTAATCTTTCTGTTCAAGCGCCATCTAC”, the binding signal is 1.14 RPM ratio (pull-down/input). For “GATGATTGTTCTCCCAGCTGATGAATTATGATGATCGAGTAAACAAATTTTCCTAATCTTTCTGTTCAAGCGCCATCTAC”, the binding signal was 1.15 RPM ratio (pull-down/input).

Take “GATGATTGTTCTCCCAGCTGATGAATTCTTGTTTTCGAGTAAACAAATTTTCCTAATCTTTCTGTTCAAGCGCCATCTAC”: the binding signal is 2.77 RPM ratio (pull-down/input). Consider “GATGATTGTTCTCCCAGCTGATGAATTCAGGGGGTCGAGTAAACAAATTTTCCTAATCTTTCTGTTCAAGCGCCATCTAC”, for which the binding signal is 0.723 RPM ratio (pull-down/input). For the sequence “GATGATTGTTCTCCCAGCTGATGAATTTGCAGCATCGAGTAAACAAATTTTCCTAATCTTTCTGTTCAAGCGCCATCTAC”, the binding signal is 1.09 RPM ratio (pull-down/input). Consider “GATGATTGTTCTCCCAGCTGATGAATTACAGTTGTCGAGTAAACAAATTTTCCTAATCTTTCTGTTCAAGCGCCATCTAC”, for which the binding signal is 1.46 RPM ratio (pull-down/input). The value for “GATGATTGTTCTCCCAGCTGATGAATTTAGTCTCTCGAGTAAACAAATTTTCCTAATCTTTCTGTTCAAGCGCCATCTAC” was 0.934 RPM ratio (pull-down/input). Turning to “GATGATTGTTCTCCCAGCTGATGAATTTCTTTTATCGAGTAAACAAATTTTCCTAATCTTTCTGTTCAAGCGCCATCTAC”, the binding signal was 1.03 RPM ratio (pull-down/input). Consider “GATGATTGTTCTCCCAGCTGATGAATTTTTTTCCTCGAGTAAACAAATTTTCCTAATCTTTCTGTTCAAGCGCCATCTAC”, for which the binding signal was 0.754 RPM ratio (pull-down/input).

For the sequence “GATGATTGTTCTCCCAGCTGATGAATTATTTCTGTCGAGTAAACAAATTTTCCTAATCTTTCTGTTCAAGCGCCATCTAC”, the binding signal was 1.11 RPM ratio (pull-down/input).

Take “GATGATTGTTCTCCCAGCTGATGAATTCATGTAATCGAGTAAACAAATTTTCCTAATCTTTCTGTTCAAGCGCCATCTAC”: the binding signal was 1.5 RPM ratio (pull-down/input). “GATGATTGTTCTCCCAGCTGATGAATTGCGCGAATCGAGTAAACAAATTTTCCTAATCTTTCTGTTCAAGCGCCATCTAC”: the binding signal was 1.14 RPM ratio (pull-down/input).

In the case of “GATGATTGTTCTCCCAGCTGATGAATTAATAACCTCGAGTAAACAAATTTTCCTAATCTTTCTGTTCAAGCGCCATCTAC”, the binding signal is 1 RPM ratio (pull-down/input). The figure for “GATGATTGTTCTCCCAGCTGATGAATTAAACAACTCGAGTAAACAAATTTTCCTAATCTTTCTGTTCAAGCGCCATCTAC” is 1.84 RPM ratio (pull-down/input). On to “GATGATTGTTCTCCCAGCTGATGAATTGCCGTCGTCGAGTAAACAAATTTTCCTAATCTTTCTGTTCAAGCGCCATCTAC”, for which the binding signal was 0.968 RPM ratio (pull-down/input). The figure for “GATGATTGTTCTCCCAGCTGATGAATTTACACAATCGAGTAAACAAATTTTCCTAATCTTTCTGTTCAAGCGCCATCTAC” is 1.87 RPM ratio (pull-down/input); for “GATGATTGTTCTCCCAGCTGATGAATTCCCTTTCTCGAGTAAACAAATTTTCCTAATCTTTCTGTTCAAGCGCCATCTAC” it is 0.783 RPM ratio (pull-down/input); for “GATGATTGTTCTCCCAGCTGATGAATTTTTGCTGTCGAGTAAACAAATTTTCCTAATCTTTCTGTTCAAGCGCCATCTAC” it is 1.59 RPM ratio (pull-down/input). Turning to “GATGATTGTTCTCCCAGCTGATGAATTAATATTGTCGAGTAAACAAATTTTCCTAATCTTTCTGTTCAAGCGCCATCTAC”, the binding signal was 2.15 RPM ratio (pull-down/input). The figure for “GATGATTGTTCTCCCAGCTGATGAATTGAATGGTTCGAGTAAACAAATTTTCCTAATCTTTCTGTTCAAGCGCCATCTAC” is 0.852 RPM ratio (pull-down/input).

Regarding “GATGATTGTTCTCCCAGCTGATGAATTAATTGAGTCGAGTAAACAAATTTTCCTAATCTTTCTGTTCAAGCGCCATCTAC”, the binding signal is 0.932 RPM ratio (pull-down/input).

Consider “GATGATTGTTCTCCCAGCTGATGAATTCCGTAAATCGAGTAAACAAATTTTCCTAATCTTTCTGTTCAAGCGCCATCTAC”, for which the binding signal was 1.2 RPM ratio (pull-down/input). Turning to “GATGATTGTTCTCCCAGCTGATGAATTAACTACCTCGAGTAAACAAATTTTCCTAATCTTTCTGTTCAAGCGCCATCTAC”, the binding signal was 0.879 RPM ratio (pull-down/input). The value for “GATGATTGTTCTCCCAGCTGATGAATTTGATGTATCGAGTAAACAAATTTTCCTAATCTTTCTGTTCAAGCGCCATCTAC” was 1.25 RPM ratio (pull-down/input); that for “GATGATTGTTCTCCCAGCTGATGAATTGTTTAGCTCGAGTAAACAAATTTTCCTAATCTTTCTGTTCAAGCGCCATCTAC” was 1.89 RPM ratio (pull-down/input); that for “GATGATTGTTCTCCCAGCTGATGAATTGTTATTTTCGAGTAAACAAATTTTCCTAATCTTTCTGTTCAAGCGCCATCTAC” was 3.47 RPM ratio (pull-down/input). “GATGATTGTTCTCCCAGCTGATGAATTTAGATGCTCGAGTAAACAAATTTTCCTAATCTTTCTGTTCAAGCGCCATCTAC”: the binding signal was 1.78 RPM ratio (pull-down/input).

“GATGATTGTTCTCCCAGCTGATGAATTCCTCTGATCGAGTAAACAAATTTTCCTAATCTTTCTGTTCAAGCGCCATCTAC”: the binding signal was 0.844 RPM ratio (pull-down/input). Take “GATGATTGTTCTCCCAGCTGATGAATTTCTTTGTTCGAGTAAACAAATTTTCCTAATCTTTCTGTTCAAGCGCCATCTAC”: the binding signal was 0.994 RPM ratio (pull-down/input).

Consider “GATGATTGTTCTCCCAGCTGATGAATTATTGTTTTCGAGTAAACAAATTTTCCTAATCTTTCTGTTCAAGCGCCATCTAC”, for which the binding signal is 2.83 RPM ratio (pull-down/input).
